Experiment [1] can be described thus: Cellular Toxicity (caspase-3) Jurkat (AID 655).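 Also: cells exposed to compound for 16 h at 37 °C before reading.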 Conditions: Jurkat caspase-3 activation, luminescence, DMSO = 0%, tamoxifen = 100%; at 92.2 µM (top of the series). The procedure, abridged:
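Luminescent Caspase-Glo 3/7 read-out (20 min, room temperature) after 16 h compound treatment at 37 C of 5000 Jurkat cells per well. AC50 derived by Hill-equation fitting, scaled between DMSO basal and 100 uM tamoxifen stimulation.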

Experiment [2] is described as follows: Cellular Toxicity (caspase-3) HUV-EC-C (AID 656). The procedure, abridged: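 Luminescent Caspase-Glo 3/7 readout after 16 h, 37 °C compound exposure of HUV-EC-C endothelial cells, 1000 per well, complete medium. AC50 derived by Hill fitting, with DMSO as baseline and 100 uM tamoxifen as full activation.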
A short description of experiment [3]: Cellular Toxicity (caspase-3) SHSY5Y (AID 657). The procedure, abridged:
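Luminescent Caspase-Glo 3/7 read-out, 1 hr room temperature, follows 16 hours of compound treatment of SH-SY5Y cells at 37 °C. Normalization: DMSO basal, 10 uM staurosporine as 100%; AC50 values from Hill-equation concentration-response fits.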

Experiment [4] in a line: Cellular Toxicity (caspase-3) BJ (AID 658).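 Also: 0% = DMSO basal and 100% = 10 µM staurosporine.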 The method in brief: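 BJ human foreskin fibroblasts, 1000 cells/well, treated 16 hours at 37 °C in complete medium; caspase 3/7 activity by Caspase-Glo luminescence after 1 hr at room temperature. Normalized to DMSO and 10 uM staurosporine; AC50 from Hill fits.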
A short description of experiment [5]: Cellular Toxicity (caspase-3) MRC-5 (AID 659).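 Also: 0% = DMSO basal and 100% = 10 µM staurosporine.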 The method in brief:
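MRC-5 human normal lung fibroblasts, 1500 cells/well, treated 16 h at 37 °C in complete medium. Caspase 3/7 measured by Caspase-Glo luminescence after 1 h at room temperature. Normalized to DMSO and 10 uM staurosporine; AC50 from Hill fit.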

Experiment [6] is described as follows: Cellular Toxicity (caspase-3) Mesangial (AID 660).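 Also: combined caspase 3 and 7 activity read by Caspase-Glo luminescence.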 The method in brief:
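Mesangial cells, 1000/well, 5 h settle at 37 °C; compound 16 h, 37 °C; Caspase-Glo 3/7 reagent 20 min RT; luminescence. Norm.: DMSO = 0%, tamoxifen 100 uM = 100%. AC50, Hill fit.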

The nature of experiment [7]: Cellular Toxicity (caspase-3) SK-N-SH (AID 661).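 Also: 0% = DMSO basal and 100% = 10 µM staurosporine.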 The method in brief:
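Human neuroblastoma SK-N-SH, 1500 cells/well, 5 hr pre-incubation, then compound 16 hr, 37 °C. Caspase-Glo 3/7 reagent, 1 hr RT, luminescence. Norm. to DMSO/10 uM staurosporine; Hill-fit AC50.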

A short description of experiment [8]: Cellular Toxicity (caspase-3) H-4-II-E (AID 663).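 Also: cells exposed to compound for 16 hr before readout.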 The method in brief: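 Rat hepatoma H-4-II-E cells (1500/well) plated 5 hr, then exposed to compound titrations for 16 hr at 37 °C. Caspase-Glo 3/7 luminescence read after 20 min at RT; data normalized to DMSO and 100 uM tamoxifen, AC50 from Hill fits.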
The nature of experiment [9]: Cellular Toxicity (caspase-3) N2a (AID 665).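 Also: compound exposure lasted 16 h at 37 °C before readout.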 The procedure, abridged:
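N2a cells, 1500/well, 5 h settle at 37 °C; cpd 16 h, 37 °C; Caspase-Glo 3/7, 1 h RT; luminescence. Norm: DMSO = 0, 10 uM staurosporine = 100%. AC50, Hill fit.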

Experiment [10] is described as follows: Cellular Toxicity (caspase-3) NIH 3T3 (AID 666).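 Also: caspase signal read after 16 h compound exposure; 0% = DMSO basal and 100% = 100 µM tamoxifen stimulation.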 The method in brief: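 Luminescence from aminoluciferin released by caspase-3/7 cleavage of a peptide substrate served as read-out. Mouse fibroblast NIH 3T3 cells were exposed to compounds over a concentration range for 16 hours, and AC50 values came from standard Hill modelling.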
Experiment [11] in a line: Cellular Toxicity (caspase-3) Renal Proximal Tubule (AID 667).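 Also: cells exposed to compound for 16 hours at 37 °C before detection; 0% = DMSO basal and 100% = 10 µM staurosporine.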 The procedure, abridged: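 Caspase 3/7 activation measured by luminescent aminoluciferin release in primary rat proximal tubule cells after 16 hr compound exposure at 37 °C. AC50 from Hill-fitted concentration-response, scaled between DMSO and 10 uM staurosporine.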
Experiment [12] addresses Cytochrome P450 3A4 (Homo sapiens) (UniProt P08684). Nature of the experiment: qHTS Assay for Inhibitors and Substrates of Cytochrome P450 3A4 (AID 884). Also: nearly all actives have a fitted effect of over 50% in size. Also: potency is read from the fitted curve at half-maximal effect. The procedure, abridged:
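20 nM human CYP3A4 with 25 uM Luciferin-PPXE (at KM) in 200 mM KPO4, preincubated 10 min with compound; NADPH regeneration started a 60 min RT reaction. Luciferin detected by luminescence, normalized to 57 uM ketoconazole as full inhibition.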
(qHTS replaces the single test concentration by a dilution series.)

Experiment [13] concerns the target Guanine nucleotide-binding protein G(i) subunit alpha-1 (Homo sapiens) (UniProt P63096). Nature of the experiment: qHTS Assay for Inhibitors of RGS12 GoLoco Motif Activity (Green Fluorophore) (AID 879).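 Also: 0% = labeled peptide with Gαi1 and full inhibition = labeled peptide alone without protein; negative values mean loss of peptide binding seen as reduced polarization.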 The procedure, abridged:
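Fluorescence polarization assay: 50 nM Gαi1 with 10 nM FITC-labeled RGS12 GoLoco peptide in 10 mM Tris pH 7.5, 150 mM NaCl, 0.1 mM GDP, 0.05% NP40, 10 min at room temperature with compound.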

Experiment [14] can be described thus: Confirmation and Secondary Assay for Modulators of Hemoglobin Beta Chain Splicing at IVS2 654 locus (AID 910).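 Also: HeLa cells stably carrying EGFP split by mutant beta-globin IVS2-654 intron; % of control where 0% means no effect.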 The method in brief:
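HeLa cells stably expressing EGFP interrupted by β-globin IVS2-654 intron, seeded overnight in Opti-MEM/2% FCS, then treated 2 days at 37 °C. Restored splicing read as total peak GFP intensity per well by laser scanning cytometry (488 nm excitation, 500–520 nm emission); 500 nM antisense PNA as control.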

Experiment [15] concerns the target Cytochrome P450 3A4 (Homo sapiens) (UniProt P08684). Nature of the experiment: qHTS Assay for Activators of Cytochrome P450 3A4 (AID 885). Also: nearly all actives have a fitted effect of over 65% in size. The method in brief: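 20nM CYP3A4 + 25uM Luciferin-PPXE (=KM), 200mM KPO4; cpd 10 min RT; NADPH regen, 60 min RT; stop w/ detection buffer, 20 min; luminescence. Normalized to 57 uM ketoconazole.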
Experiment [16] deals with Cytochrome P450 2D6 (Homo sapiens) (UniProt P10635). Nature of the experiment: qHTS Assay for Inhibitors and Substrates of Cytochrome P450 2D6 (AID 891). Also: potency is read from the fitted curve at half-maximal effect; nearly all actives have a fitted effect of over 60% in size. The method in brief: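 Human CYP2D6 (5 nM) with 30 uM Luciferin-ME EGE (at Km) in 100 mM KPO4, compound preincubated 10 min, then NADPH regeneration system for 60 min at room temperature. Luciferin read by luminescence; normalized to 1.43 uM quinidine.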
Cytochrome P450 2D6 (Homo sapiens), sequence (P10635 whole entry, looked up): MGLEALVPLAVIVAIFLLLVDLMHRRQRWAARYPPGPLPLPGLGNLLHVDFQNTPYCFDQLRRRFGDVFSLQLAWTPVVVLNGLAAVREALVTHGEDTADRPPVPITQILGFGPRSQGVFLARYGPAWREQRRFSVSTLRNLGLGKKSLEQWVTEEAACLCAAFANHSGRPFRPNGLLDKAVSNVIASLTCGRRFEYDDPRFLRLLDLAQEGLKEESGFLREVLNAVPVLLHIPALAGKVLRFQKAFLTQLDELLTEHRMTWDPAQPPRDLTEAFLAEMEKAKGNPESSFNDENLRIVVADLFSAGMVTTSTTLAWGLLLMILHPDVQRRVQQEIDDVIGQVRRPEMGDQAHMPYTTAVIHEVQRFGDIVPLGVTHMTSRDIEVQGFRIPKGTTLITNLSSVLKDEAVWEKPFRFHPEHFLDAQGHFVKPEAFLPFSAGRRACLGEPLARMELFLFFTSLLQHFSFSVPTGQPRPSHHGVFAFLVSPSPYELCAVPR

Experiment [17] is described as follows: qHTS Assay for Identification of Small Molecule Antagonists for NFkB Signaling Pathway (AID 895; active = well fitted inhibition curve with a large enough effect in the signal ratio, with a control signal flat, not every such curve was filed as active; the % refers to the signal ratio; also: % is scaled to controls: 0 for no effect and ±100 for the full control effect). The procedure, abridged:
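ME-180 NFkB-bla cells (beta-lactamase under NFkB response element), plated overnight, treated with compound then 10 pM TNF alpha (about EC50) for 5 hrs at 37 C. LiveBLAzer FRET read at 460/530 nm emission, 405 nm excitation.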

For experiment [18], the target named is Cytochrome P450 2C19 (Homo sapiens) (UniProt P33261). Nature of the experiment: qHTS Assay for Inhibitors and Substrates of Cytochrome P450 2C19 (AID 899). Also: nearly all actives have a fitted effect of over 60% in size. Also: potency is read from the fitted curve at half-maximal effect. The method in brief:
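Signal comes from luciferase acting on luciferin released by CYP2C19-mediated hydroxylation of Luciferin-H EGE, 10uM (KM). Assay mix: 5nM enzyme, 50mM KPO4; 60 min at 37C with NADPH regeneration. Data normalized against 57uM ketoconazole.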

Experiment [19] has as its target Cytochrome P450 2C9 (Homo sapiens) (UniProt P11712). Nature of the experiment: qHTS Assay for Inhibitors and Substrates of Cytochrome P450 2C9 (AID 883). Also: % is scaled to controls: 0 for no effect and ±100 for the full control effect; nearly all actives have a fitted effect of over 60% in size. The method in brief:
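Signal: luciferase luminescence reporting luciferin produced by CYP2C9. Conditions: 10nM enzyme, Luciferin-H 100uM at KM, 25mM KPO4, 37C, 60 min NADPH-driven reaction. Reference: 57uM sulphaphenazole as 100% inhibition.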

A short description of experiment [20]: qHTS Assay for Identification of Small Molecule Agonists for Hypoxia Response Element Signaling Pathway (AID 914; active = well fitted activation curve with a large enough effect in the signal ratio, with a control signal flat, not every such curve was filed as active; the % refers to the signal ratio; also: % of control where 0% means no effect). Conditions: ME-180 (cervical carcinoma) HRE-bla reporter, beta-lactamase ratio, CoCl2, 17 h; hits give high values. The method in brief:
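AC50 values come from titration-series %Activity, taken as the 460/530nm ratio of CCF4 fluorescence (excitation 405nm). CellSensor HRE-bla ME-180 cells were treated 17 hours at 37 C with compound plus an EC50 level of CoCl2.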

The source of these data is PubChem BioAssay (NCATS).

Structures are written as SMILES. Several values for one entry are separate records, joined by “and”; a condition that tells them apart may be missing. Identical values can stand only once. Values without a mark were called inactive. Results filed as inconclusive are left out. Activity calls are given as the source filed them. Unless noted, calls follow the shape of the dose curve; as a rule, active = well fitted curve in the direction sought with a large enough effect; inconclusive = small, poorly fitted or top-dose-only effect, or another doubt; inactive = no such curve, though single readings can be large; an effect the other way counts as inactive or inconclusive.

Cytochrome P450 3A4 (Homo sapiens), sequence (P08684 whole entry, looked up): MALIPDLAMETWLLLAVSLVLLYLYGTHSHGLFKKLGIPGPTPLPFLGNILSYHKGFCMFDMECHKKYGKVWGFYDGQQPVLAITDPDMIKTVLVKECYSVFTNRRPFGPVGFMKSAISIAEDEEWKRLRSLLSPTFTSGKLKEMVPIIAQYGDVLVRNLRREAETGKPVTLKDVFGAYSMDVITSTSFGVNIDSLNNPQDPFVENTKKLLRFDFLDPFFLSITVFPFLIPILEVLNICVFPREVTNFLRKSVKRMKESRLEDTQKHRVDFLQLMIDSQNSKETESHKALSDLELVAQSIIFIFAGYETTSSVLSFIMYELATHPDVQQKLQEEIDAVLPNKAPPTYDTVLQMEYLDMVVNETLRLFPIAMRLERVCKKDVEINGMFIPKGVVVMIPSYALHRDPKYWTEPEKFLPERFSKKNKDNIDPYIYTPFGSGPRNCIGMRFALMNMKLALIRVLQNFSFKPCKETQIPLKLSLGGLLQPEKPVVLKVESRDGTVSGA
Cytochrome P450 2C19 (Homo sapiens), sequence (P33261 whole entry, looked up): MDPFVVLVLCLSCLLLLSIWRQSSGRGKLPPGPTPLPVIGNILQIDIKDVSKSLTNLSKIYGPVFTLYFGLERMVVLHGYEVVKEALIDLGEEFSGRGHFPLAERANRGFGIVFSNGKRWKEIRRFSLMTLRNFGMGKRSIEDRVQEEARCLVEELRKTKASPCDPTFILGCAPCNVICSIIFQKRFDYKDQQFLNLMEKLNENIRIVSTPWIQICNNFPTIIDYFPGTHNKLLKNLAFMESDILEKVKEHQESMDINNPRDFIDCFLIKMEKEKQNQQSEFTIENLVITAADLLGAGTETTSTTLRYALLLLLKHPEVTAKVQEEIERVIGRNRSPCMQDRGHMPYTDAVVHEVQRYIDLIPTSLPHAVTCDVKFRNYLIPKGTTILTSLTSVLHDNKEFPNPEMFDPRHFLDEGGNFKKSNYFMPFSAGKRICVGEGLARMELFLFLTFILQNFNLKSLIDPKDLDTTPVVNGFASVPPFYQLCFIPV
Guanine nucleotide-binding protein G(i) subunit alpha-1 (Homo sapiens), sequence (P63096 whole entry, looked up): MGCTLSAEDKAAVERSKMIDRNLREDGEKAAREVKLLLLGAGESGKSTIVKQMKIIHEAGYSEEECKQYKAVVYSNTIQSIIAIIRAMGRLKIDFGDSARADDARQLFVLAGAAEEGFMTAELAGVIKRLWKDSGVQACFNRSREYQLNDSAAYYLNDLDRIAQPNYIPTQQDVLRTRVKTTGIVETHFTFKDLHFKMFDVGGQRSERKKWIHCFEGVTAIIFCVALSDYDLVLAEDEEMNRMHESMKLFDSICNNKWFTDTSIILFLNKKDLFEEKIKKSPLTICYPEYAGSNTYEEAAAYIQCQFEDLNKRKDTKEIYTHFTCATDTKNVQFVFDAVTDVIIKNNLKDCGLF
Cytochrome P450 2C9 (Homo sapiens), sequence (P11712 whole entry, looked up): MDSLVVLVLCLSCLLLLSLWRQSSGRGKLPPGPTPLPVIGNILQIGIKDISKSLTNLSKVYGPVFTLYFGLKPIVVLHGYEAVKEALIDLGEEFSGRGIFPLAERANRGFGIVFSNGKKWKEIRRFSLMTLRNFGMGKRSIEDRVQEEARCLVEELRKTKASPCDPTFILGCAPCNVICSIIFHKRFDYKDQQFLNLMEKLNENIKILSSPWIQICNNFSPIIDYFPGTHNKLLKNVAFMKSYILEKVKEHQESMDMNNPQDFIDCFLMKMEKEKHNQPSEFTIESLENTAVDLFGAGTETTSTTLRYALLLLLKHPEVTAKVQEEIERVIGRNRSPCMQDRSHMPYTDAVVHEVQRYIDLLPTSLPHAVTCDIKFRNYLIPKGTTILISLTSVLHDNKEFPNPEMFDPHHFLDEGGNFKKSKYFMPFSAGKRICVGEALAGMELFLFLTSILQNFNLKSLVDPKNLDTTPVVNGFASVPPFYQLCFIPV

In the case of `CCC(C)(C)c1ccc(O)cc1`, the caspase-3 activation in [1] was -1.04%. Further, the Potency entry in experiment [2] and in experiment [12] was “inactive” in each case. In addition, the result in [3], in experiment [4], in experiment [5], in experiment [6], in [7] and in experiment [8] was inactive. Besides, the molecule was classed as inactive in experiment [9], in experiment [10] and in experiment [11].
As for `CCCCC/C=C\C/C=C\C/C=C\C/C=C\CCCC(=O)NCC(=O)O`, in experiment [13], the call was inactive.
`COc1cc(OC)c(OC)cc1C=O`: the caspase-3 activation in [1] was 1.29%. Also, the Potency entry in experiment [2] and in [12] was “inactive” each time. Moreover, the molecule was called inactive in experiment [3], in experiment [4], in experiment [5], in [6], in [7] and in experiment [8]. Further, the molecule was classed as inactive in experiment [9], in [10], in experiment [11] and in experiment [14].
Turning to `COP(=S)(OC)Oc1ccc(SC)c(C)c1`, the caspase-3 activation in experiment [1] is 0.672%. Moreover, in experiment [2], the Potency result is “inactive”. Moreover, the call in experiment [3], in experiment [4], in experiment [5], in [6], in experiment [7] and in experiment [8] was inactive. The molecule was classed as inactive in experiment [9], in experiment [10], in experiment [11] and in [14].
Turning to `O=C(CCCN1CCC2(CC1)C(=O)NCN2c1ccccc1)c1ccc(F)cc1`, the result in [13], in experiment [15] and in experiment [14] was inactive. Moreover, the Potency in experiment [16] was 2.51 µM (active) and 1.58 µM (active); in experiment [18], 6.31 µM (active). Also, the Potency result in experiment [17] is “inactive”.
In the case of `COc1ccc2c(c1)C13CCCC[C@@H]1C(C2)N(C)CC3` (some centres undefined), in [16], the Potency was 3.98 µM (active).
In the case of `CCCCCCNC(=O)n1cc(F)c(=O)[nH]c1=O`, the Potency in experiment [12] is 20 µM (active). The call in [15] was inactive.
In the case of `NC(=O)c1cc([N+](=O)[O-])cc([N+](=O)[O-])c1`, the Potency in [12] is 7.94 µM (active). The outcome in experiment [15] and in [14] was inactive.
Turning to `COc1cc(-c2ccc(=O)[nH]n2)ccc1OC(F)F`, the call in [19] was inactive.
Take `CCC1(c2ccc(N)cc2)CCC(=O)NC1=O` (centres undefined): the molecule was classed as inactive in experiment [15] and in experiment [14].
For the molecule `COc1c2c(cc3c1OCO3)CCN(C)C2`, the Potency in experiment [16] is 3.98 µM (active). For the same molecule, the activation in experiment [20] was -5.25%.
`Cn1c(=O)c2[nH]cnc2n(C)c1=O`: in [18], the Potency result is “inactive”.
Take `O=c1oc2ccccc2c(O)c1Cc1c(O)c2ccccc2oc1=O`: in [14], the call was inactive.
As for `CC(C)(C)NCC(O)c1ccccc1Cl` (centres undefined), in [12], the Potency entry is “inactive”. Moreover, the molecule was called inactive in experiment [14].
As for `c1ccc2c(c1)sc1ccccc12`, the Potency entry in experiment [12] is “inactive”. In experiment [14], the call was inactive.
On to `CNC(C)(C)Cc1ccccc1`, for which the Potency entry in [12] was “inactive”. For the same molecule, in experiment [14], the result was inactive.
Take `Cc1ncsc1CCCl`: in [18], the Potency is 7.94 µM (active).
With `O=C1c2ccccc2C(=O)c2ccccc21`, the Potency entry in experiment [12] is “inactive”. Moreover, the molecule was classed as inactive in experiment [14].
Regarding `Nc1ccc(O)cc1`, the molecule was classed as inactive in experiment [15].
Regarding `CC(NC(C)(C)C)C(=O)c1cccc(Cl)c1` (centres undefined), the Potency entry in experiment [12] is “inactive”. The molecule was classed as inactive in experiment [14].
`C=CCN1C[C@H](C)N([C@H](c2ccc(C(=O)N(CC)CC)cc2)c2cccc(OC)c2)C[C@H]1C`: the Potency in experiment [16] is 1.58 µM (active).
As for `C=CCc1ccc(O)c(OC)c1`, the outcome in experiment [15] was inactive.
With `CC(C)N(CCC(C(N)=O)(c1ccccc1)c1ccccn1)C(C)C` (centres undefined), the outcome in [14] was inactive.
Consider `CCOP(=S)(OCC)Oc1ccc2c(C)c(Cl)c(=O)oc2c1`, for which the result in experiment [15] and in experiment [14] was inactive.
For `NC(=O)CS(=O)C(c1ccccc1)c1ccccc1` (centres undefined), the Potency result in experiment [12] is “inactive”. Also, in [14], the outcome was inactive.
In the case of `CCC1(CC)C(=O)C=CNC1=O`, in experiment [12], the Potency result is “inactive”. For the same molecule, the molecule was called inactive in [14]. Also, in experiment [20], the activation was -12.7%.
